For the assay, the system named is PfIESI-1 RRM domain (Plasmodium falciparum ortholog aa 875-1232, GST fusion). Briefly: RBNS R-value (6-mer enrichment in protein-bound RNA vs input library) (ratio); higher = stronger binding preference; the methods of the paper give 50 / 100 / 500 nM protein instead. Here is the method: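 RNA Bind-n-Seq: recombinant GST-tagged IESI-1 RRM domain was incubated at room temperature with a random 40-nt in vitro transcribed RNA library at 250, 500 or 1000 nM protein. Bound RNA was pulled down on glutathione beads and sequenced. R-value is the enrichment of each 6-mer in the bound RNA relative to the input library. Each 6-mer sits inside the random 40-mer context, not as an isolated oligo. Values are replicate 1 only.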

Over roughly 4,100 sequences, “RBNS R-value (6-mer enrichment in protein-bound RNA vs input library)” has its median near 0.99; the highest 2% begin near 1.4. The entries come from a sample that favours the highest values as a whole.

Regarding AAAGGG, the “RBNS R-value” runs as follows: (protein concentration: 250 nM) 1.07; (protein concentration: 500 nM) 1.12; (protein concentration: 1000 nM) 1.12.

As to AAUGAA, the “RBNS R-value” (protein concentration: 250 nM) was found to be 0.954, the “RBNS R-value” (protein concentration: 500 nM) is 1.1 and the “RBNS R-value” (protein concentration: 1000 nM) came to 1.03.

Consider GGAUCC, for which the “RBNS R-value” (protein concentration: 250 nM) was determined as 1.04, the “RBNS R-value” (protein concentration: 500 nM) was 0.978 and the “RBNS R-value” (protein concentration: 1000 nM) stood at 1.05.

Consider AACAGG, for which the “RBNS R-value” was 0.999 (protein concentration: 250 nM), 1.07 (protein concentration: 500 nM) and 1.06 (protein concentration: 1000 nM).

GGUGAU: the “RBNS R-value” (protein concentration: 250 nM) came to 1.33, the “RBNS R-value” (protein concentration: 500 nM) is 1.4 and the “RBNS R-value” (protein concentration: 1000 nM) came out at 1.28.

On to CAGUCU, for which the “RBNS R-value” reads like this: (protein concentration: 250 nM) 0.933; (protein concentration: 500 nM) 0.914; (protein concentration: 1000 nM) 0.963.

On to UGGCAU, for which the “RBNS R-value” amounted to 1.09 (protein concentration: 250 nM), 1.07 (protein concentration: 500 nM) and 1.06 (protein concentration: 1000 nM).

As for AGAUUU, the “RBNS R-value” is 1.17 (protein concentration: 250 nM), 1.26 (protein concentration: 500 nM) and 1.16 (protein concentration: 1000 nM).

In the case of UAUGGC, the “RBNS R-value” is 1.09 (protein concentration: 250 nM), 1.06 (protein concentration: 500 nM) and 0.988 (protein concentration: 1000 nM).

For CUUUGU, the “RBNS R-value” (protein concentration: 250 nM) was determined as 0.825, the “RBNS R-value” (protein concentration: 500 nM) was determined as 0.805 and the “RBNS R-value” (protein concentration: 1000 nM) was 0.863.

For the sequence GAGAGA, the “RBNS R-value” is, setting by setting: (protein concentration: 250 nM) 1.26; (protein concentration: 500 nM) 1.29; (protein concentration: 1000 nM) 1.28.

As to GAUGGG, the “RBNS R-value” reads like this: (protein concentration: 250 nM) 1.47; (protein concentration: 500 nM) 1.46; (protein concentration: 1000 nM) 1.34.

Regarding CGUGAU, the “RBNS R-value” (protein concentration: 250 nM) was 1.56, the “RBNS R-value” (protein concentration: 500 nM) came to 1.62 and the “RBNS R-value” (protein concentration: 1000 nM) turned out to be 1.39.

Take GCACUA: the “RBNS R-value” is, setting by setting: (protein concentration: 250 nM) 0.903; (protein concentration: 500 nM) 0.86; (protein concentration: 1000 nM) 0.892.

Turning to CUAUCU, the “RBNS R-value” is 0.826 (protein concentration: 250 nM), 0.759 (protein concentration: 500 nM) and 0.772 (protein concentration: 1000 nM).

Consider CGAUAA, for which the “RBNS R-value” was found to be 0.968 (protein concentration: 250 nM), 1.04 (protein concentration: 500 nM) and 0.996 (protein concentration: 1000 nM).

As to UGAUGG, the “RBNS R-value” reads like this: (protein concentration: 250 nM) 2.48; (protein concentration: 500 nM) 2.56; (protein concentration: 1000 nM) 1.9.

Regarding CAGGCA, the “RBNS R-value” was 1.07 (protein concentration: 250 nM), 1.06 (protein concentration: 500 nM) and 1.07 (protein concentration: 1000 nM).

As to CUUUGA, the “RBNS R-value” by setting is: (protein concentration: 250 nM) 1.35; (protein concentration: 500 nM) 1.41; (protein concentration: 1000 nM) 1.26.

As for AUGAUU, the “RBNS R-value” is, setting by setting: (protein concentration: 250 nM) 2.75; (protein concentration: 500 nM) 3; (protein concentration: 1000 nM) 2.19.

On to CUCACC, for which the “RBNS R-value” is, setting by setting: (protein concentration: 250 nM) 1.06; (protein concentration: 500 nM) 0.994; (protein concentration: 1000 nM) 1.04.

In the case of AUUCCA, the “RBNS R-value” by setting is: (protein concentration: 250 nM) 1.24; (protein concentration: 500 nM) 1.23; (protein concentration: 1000 nM) 1.22.

With UGAUAC, the “RBNS R-value” amounted to 1.59 (protein concentration: 250 nM), 1.68 (protein concentration: 500 nM) and 1.47 (protein concentration: 1000 nM).

Turning to CUUAGC, the “RBNS R-value” runs as follows: (protein concentration: 250 nM) 0.907; (protein concentration: 500 nM) 0.84; (protein concentration: 1000 nM) 0.885.

For the sequence GGCUGG, the “RBNS R-value” is, setting by setting: (protein concentration: 250 nM) 1.06; (protein concentration: 500 nM) 1; (protein concentration: 1000 nM) 1.08.

Regarding CGAUGC, the “RBNS R-value” is 1.26 (protein concentration: 250 nM), 1.22 (protein concentration: 500 nM) and 1.18 (protein concentration: 1000 nM).

On to GACGAG, for which the “RBNS R-value” runs as follows: (protein concentration: 250 nM) 1.12; (protein concentration: 500 nM) 1.13; (protein concentration: 1000 nM) 1.11.

For the sequence UUUGAC, the “RBNS R-value” by setting is: (protein concentration: 250 nM) 1.17; (protein concentration: 500 nM) 1.15; (protein concentration: 1000 nM) 1.12.

As for UAUGUG, the “RBNS R-value” (protein concentration: 250 nM) amounted to 0.854, the “RBNS R-value” (protein concentration: 500 nM) came to 0.869 and the “RBNS R-value” (protein concentration: 1000 nM) worked out at 0.848.

As for UUCUCC, the “RBNS R-value” runs as follows: (protein concentration: 250 nM) 0.999; (protein concentration: 500 nM) 0.954; (protein concentration: 1000 nM) 0.96.

Take ACCCCG: the “RBNS R-value” (protein concentration: 250 nM) worked out at 1.29, the “RBNS R-value” (protein concentration: 500 nM) worked out at 1.16 and the “RBNS R-value” (protein concentration: 1000 nM) was 1.25.

Turning to GGAUGC, the “RBNS R-value” runs as follows: (protein concentration: 250 nM) 1.04; (protein concentration: 500 nM) 0.968; (protein concentration: 1000 nM) 1.07.

As for AGAUGG, the “RBNS R-value” reads like this: (protein concentration: 250 nM) 1.12; (protein concentration: 500 nM) 1.14; (protein concentration: 1000 nM) 1.14.

In the case of UUGAUG, the “RBNS R-value” by setting is: (protein concentration: 250 nM) 2.95; (protein concentration: 500 nM) 3.14; (protein concentration: 1000 nM) 2.32.

As to GGUACC, the “RBNS R-value” worked out at 1.07 (protein concentration: 250 nM), 1 (protein concentration: 500 nM) and 1.08 (protein concentration: 1000 nM).

In the case of CGCCCG, the “RBNS R-value” runs as follows: (protein concentration: 250 nM) 1.43; (protein concentration: 500 nM) 1.22; (protein concentration: 1000 nM) 1.33.

For the sequence UUGACU, the “RBNS R-value” is, setting by setting: (protein concentration: 250 nM) 1.07; (protein concentration: 500 nM) 1.06; (protein concentration: 1000 nM) 1.05.

On to UAAAAA, for which the “RBNS R-value” (protein concentration: 250 nM) was 0.951, the “RBNS R-value” (protein concentration: 500 nM) is 1.17 and the “RBNS R-value” (protein concentration: 1000 nM) turned out to be 1.05.

Take UGAGAC: the “RBNS R-value” (protein concentration: 250 nM) is 1.16, the “RBNS R-value” (protein concentration: 500 nM) was 1.17 and the “RBNS R-value” (protein concentration: 1000 nM) was 1.15.

With CCCAGU, the “RBNS R-value” reads like this: (protein concentration: 250 nM) 1.09; (protein concentration: 500 nM) 1.03; (protein concentration: 1000 nM) 1.06.

For CCAUGU, the “RBNS R-value” came out at 0.923 (protein concentration: 250 nM), 0.903 (protein concentration: 500 nM) and 0.916 (protein concentration: 1000 nM).

Consider CAUGAU, for which the “RBNS R-value” is 2.24 (protein concentration: 250 nM), 2.42 (protein concentration: 500 nM) and 1.85 (protein concentration: 1000 nM).

With AAUUAG, the “RBNS R-value” by setting is: (protein concentration: 250 nM) 0.847; (protein concentration: 500 nM) 0.908; (protein concentration: 1000 nM) 0.88.

For the sequence CGCGAU, the “RBNS R-value” was 1.17 (protein concentration: 250 nM), 1.15 (protein concentration: 500 nM) and 1.13 (protein concentration: 1000 nM).

AUUCUG: the “RBNS R-value” was 1.19 (protein concentration: 250 nM), 1.22 (protein concentration: 500 nM) and 1.1 (protein concentration: 1000 nM).

Consider CGAUCA, for which the “RBNS R-value” was determined as 0.917 (protein concentration: 250 nM), 0.906 (protein concentration: 500 nM) and 0.977 (protein concentration: 1000 nM).

GCGAUU: the “RBNS R-value” came to 1.23 (protein concentration: 250 nM), 1.24 (protein concentration: 500 nM) and 1.15 (protein concentration: 1000 nM).

The values above are taken from the supplement of paper PMC13392028.
